Activity calls are given as the source filed them. The rule behind the calls is not given here.

Sequence of Pantothenate synthetase (Mycobacterium tuberculosis (strain ATCC 25618 / H37Rv)) (P9WIL5 whole entry, looked up): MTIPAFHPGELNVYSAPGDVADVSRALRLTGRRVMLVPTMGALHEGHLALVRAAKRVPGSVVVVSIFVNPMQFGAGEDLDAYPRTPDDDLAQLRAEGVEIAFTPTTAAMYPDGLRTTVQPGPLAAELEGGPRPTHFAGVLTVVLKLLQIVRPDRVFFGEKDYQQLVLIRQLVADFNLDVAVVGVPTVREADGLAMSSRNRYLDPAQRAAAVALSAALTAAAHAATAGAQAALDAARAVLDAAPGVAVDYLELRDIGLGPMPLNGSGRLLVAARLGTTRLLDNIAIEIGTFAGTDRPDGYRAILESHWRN

The assay concerns the target Pantothenate synthetase (Mycobacterium tuberculosis (strain ATCC 25618 / H37Rv)) (UniProt P9WIL5). Briefly: Coupled enzyme confirmation of inhibitors against recombinant Mtb PanC (AID 375).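 Note: 0% = full reaction with vehicle and 100% = no enzyme background.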 To be noted: coupled enzyme assay; at 10 µM, hits give high values.
As a reminder, the inhibition is the percentage by which the read-out fell short of the control. With `O=C1c2ccccc2C(Nc2ccc3c(c2)OCCO3)N1Cc1ccco1` (configuration not stated), the inhibition was 0% (inactive). `Cc1cc(NC(=O)COc2ncnc3sc(C)c(C)c23)no1`: the inhibition is 0% (inactive). On to `CC1=C(C(=O)Nc2ccccc2C)C2(CCCC2)C(C(N)=O)C(=O)N1` (configuration not stated), for which the inhibition is 0% (inactive).

In the case of `COC(=O)c1sc(S(=O)(=O)N2CCN(c3ccccc3)CC2)c(C(=O)OC)c1C`, the inhibition was 10% (inactive). `CC1CN(S(=O)(=O)c2ccc(Cl)c(C(F)(F)F)c2)CC(C)O1` (configuration not stated): the inhibition is 0% (inactive). Turning to `CC1=C(C(N)=O)C(c2ccccn2)n2nc(SCc3ccccc3)nc2N1` (configuration not stated), the inhibition is 0% (inactive). The value for `CCn1c(=O)cc(SCC(=O)NCC2CCCO2)c2ccccc21` (configuration not stated) was 6% (inactive); that for `CCOCC(=O)Nc1nc2c(s1)C(=O)CC(C)(C)C2` was 5% (inactive).

With `Cc1cc(SCC(N)=O)nc(SCC(=O)c2ccccc2)n1`, the inhibition was 0% (inactive). As to `Cc1ccc(Nc2cc(-n3nc(C)cc3C)ncn2)cc1`, the inhibition was 0% (inactive). As for `CCNc1nc(NC(C)C)nc(N(C#N)CCOc2ccc(Cl)cc2Cl)n1`, the inhibition was 7% (inactive).

On to `COCCn1c(C23CC4CC(CC(C4)C2)C3)n[nH]c1=S`, for which the inhibition was 0% (inactive).

For `C=C(C)COc1ccc(-c2n[nH]c(C)c2-c2ccccc2)c(O)c1`, the inhibition is 0% (inactive).

In the case of `CCn1c(=O)cc(SCC(=O)Nc2cccnc2)c2ccccc21`, the inhibition was 0% (inactive). With `CCOC(=O)c1sc(N)c(C(=O)OCC)c1COC(=O)C1CC(=O)N(Cc2ccco2)C1` (configuration not stated), the inhibition is 6% (inactive).

Turning to `CCn1nnc(NC(=O)c2cc3ccccc3o2)n1`, the inhibition was 0% (inactive). In the case of `CC1=C(C(=O)NC2CCC(C)CC2)C2(CCC(C)CC2)OC1=O` (configuration not stated), the inhibition was 2% (inactive).

The record behind these values is PubChem BioAssay.
